CatS inh: inhibitors of human cathepsin S, biochemical, compound mixtures | AID 501, 2006 | inhibition, %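 (tested at 5 µM per compound within 10-compound mixtures)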 | actives 0.06% (n = 62,000) | P25774 | recombinant cathepsin S, AMC dipeptide fluorescence, pooled mixtures; in the data active means inhibition above about 32%, passing the limit was not always enough;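 further: 0% = enzyme without compound and 100% = blank without enzyme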
Target sequence (P25774 115-331 limits assumed): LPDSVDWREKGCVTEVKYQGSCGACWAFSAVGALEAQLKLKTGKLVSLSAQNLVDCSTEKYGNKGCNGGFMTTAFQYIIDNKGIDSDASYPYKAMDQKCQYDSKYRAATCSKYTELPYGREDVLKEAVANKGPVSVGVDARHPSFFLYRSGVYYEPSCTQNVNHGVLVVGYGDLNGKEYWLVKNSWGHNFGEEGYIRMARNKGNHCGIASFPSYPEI
CatB block: human cathepsin B inhibitors, primary screen, biochemical, fluorogenic substrate; purified cathepsin B, fluorescence; inhibition, %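 (tested at 10 µM)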; actives 0.1% (n = 63,000); in the data active means inhibition above about 21%;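 further: 0% = enzyme with no compound and 100% = no enzyme blank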
SKBR3 24h inh: SK-BR-3 proliferation inhibitors, primary screen, cell-based, human, 24 h; SK-BR-3 viability, CellTiter-Glo ATP luminescence; stronger effect = lower value; viability, % at 10 µM; actives 0.47% (n = 41,000);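 active means viability at or below the median of all test compounds minus 3 SD, in both replicates if run twice, cut at about 45% in these data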;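 further: 100% = median untreated cell wells and 0% = median positive control drug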
CatL inh: inhibitors of human cathepsin L, biochemical. Procathepsin L (Homo sapiens), P07711. purified cathepsin L, fluorogenic substrate, fluorescence. inhibition, %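 (tested at 10 µM)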. actives 0.17% (n = 58,000). AID 460, 2006; in the data active means inhibition above about 45%;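 further: 0% = enzyme with no compound and 100% = no enzyme blank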
HER2 expr 66K: inhibitors of Her2 protein expression, primary screen, SKBR-3 cells, AlphaScreen, 66K library. Receptor tyrosine-protein kinase erbB-2 (Homo sapiens), P04626. actives 0.69% (n = 65,000). HER2 level % of control, % at 10 µM. SKBR-3 HER2 protein level, 18-24 h; stronger effect = lower value. AID 645, 2007;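 active means HER2 level under 5% of the carrier-only control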;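 further: 100% = DMSO carrier and 0% = 500 nM PU-H71 HSP90 inhibitor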
CatB mixtures: cathepsin B inhibitors from pooled compounds, primary screen, biochemical, compound mixtures, AMC fluorescence; P07858; Purified cathepsin B, AMC dipeptide fluorescence; inhibition, %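 (ten-compound pools at 5 µM per compound and 50 µM total)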; actives 0.06% (n = 62,000); in the data active means inhibition above about 22%, passing the limit was not always enough;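 further: 0% = enzyme without compound and 100% = no enzyme blank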
* marks the source's active call; other numbers are inactive results. The list is not random: actives were taken first. Their share in the collection is about 1.1%.

CCOCCCn1c(C)nc2c(c1=O)c1nc3ccccc3nc1n2CCC1=CCCCC1 was read as CatS inh 2.1, CatB block 3.7, SKBR3 24h inh 12.3*, CatL inh -40.2, HER2 expr 66K -22.4* and CatB mixtures -2.3.
`CCNC(=O)c1nc[nH]c1C(=O)NCC` gave CatS inh -1.1, CatB block 1.5, SKBR3 24h inh 94.6, CatL inh 5.8, HER2 expr 66K -21.8* and CatB mixtures -1.8.
`O=C(CCN1CCN(c2ccccc2F)CC1)c1ccc(Br)cc1` gave CatS inh -1.4, CatB block -4.5, CatL inh 4.0, HER2 expr 66K -16.2* and CatB mixtures 9.6.
For COc1ccccc1S(=O)(=O)Cc1ccc(C(=O)NCCN(C)C)o1 the results were CatS inh 3.0, CatB block 1.4, CatL inh 15.8, HER2 expr 66K 116.4 and CatB mixtures 4.0.
`O=C(c1ccccc1)C(CCC(CN1CCOCC1)C(=O)c1ccccc1)CN1CCOCC1` (stereo unspecified) gave CatS inh -1.0, CatB block 4.3, SKBR3 24h inh 100.5, CatL inh 6.8, HER2 expr 66K 99.2 and CatB mixtures 4.3.

High-throughput results (PubChem)
